High-throughput results deposited in PubChem by several laboratories.
Only some compounds are listed: those with a hit (about 6.7% of all), similar ones and a draw of the others.
BoNT-A LC inh2 – inhibitors of Botulinum neurotoxin A light chain protease | multiplex microsphere protease substrate cleavage, flow cytometry | inhibition, % at 10 µM | 0.17% of 360,000 active | AID 588499; note: plate controls were buffer without enzyme for full effect and enzyme alone for no effect
FBA Mtb inh – Mtb fructose-bisphosphate aldolase inhibition. purified M. tuberculosis FBA, fluorescence read-out. inhibition, % at 1 µM. AID 588726. P9WQA3. 2.3% of 360,000 active; in the data active = inhibition above about 27%;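 note: 0% = vehicle and 100% = reference inhibitor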
Target sequence (P9WQA3 whole entry, looked up): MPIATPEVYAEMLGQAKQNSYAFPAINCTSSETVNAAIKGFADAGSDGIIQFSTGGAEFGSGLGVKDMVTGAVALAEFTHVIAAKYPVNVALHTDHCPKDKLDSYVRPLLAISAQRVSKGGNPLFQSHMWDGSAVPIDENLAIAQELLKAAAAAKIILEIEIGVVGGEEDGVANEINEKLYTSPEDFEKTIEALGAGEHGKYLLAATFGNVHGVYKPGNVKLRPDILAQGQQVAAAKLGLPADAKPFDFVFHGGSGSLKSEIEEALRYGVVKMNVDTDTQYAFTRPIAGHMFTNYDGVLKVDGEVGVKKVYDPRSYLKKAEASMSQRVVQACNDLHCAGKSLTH
GDH-TPI counter – counter-screen for M. tuberculosis FBA inhibitors: GDH-TPI coupled enzymes. GDH-TPI coupled enzyme counterscreen, NADH absorbance. inhibition, % at 4.8 µM. 1.2% of 360,000 active. AID 588335; in the data active = inhibition above about 30%;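 note: 0% = DMSO wells and 100% = wells lacking the enzyme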
Anthrax LF prot – inhibitors of Bacillus anthracis lethal factor protease. P15917. multiplex microsphere protease cleavage assay, LF. inhibition, % at 10 µM. 0.12% of 360,000 active; note: plate controls were buffer without enzyme for full effect and enzyme alone for no effect
BoNT-F LC inh – inhibitors of Botulinum neurotoxin F light chain protease. Multiplex microsphere protease cleavage assay, flow cytometry. inhibition, % at 10 µM. 0.22% of 360,000 active. AID 588497; in the data active = inhibition above about 35%, passing the limit was not always enough; inconclusive = no clear call, values can overlap the other calls; note: plate controls were buffer without enzyme for full effect and enzyme alone for no effect
Autofluor counter – counter-screen for toxin protease inhibitors: compound fluorescence; 3.1% of 360,000 active; fluorescence intensity (test concentration not listed); compound autofluorescence counterscreen, microsphere flow cytometry; stronger effect = higher value; AID 624483; in the data active = fluorescence intensity above about 16000; inconclusive = no clear call, values can overlap the other calls
Starred values were filed as active, the others as inactive; ? = inconclusive; . = not tested or not shown; + = active, no number. Cut-off read from the data, not from the text of the source, unless noted: active = inhibition above about 30%; inconclusive = no clear call, values can overlap the other calls; inactive = below that.

SMILES	BoNT-A LC inh2	FBA Mtb inh	GDH-TPI counter	Anthrax LF prot	BoNT-F LC inh	Autofluor counter
COc1ccc(CCNC(=O)COC(=O)CSc2ccc([N+](=O)[O-])cc2)cc1OC	.	0	14	.	.	.
Cc1nc2c(C(=O)NCc3ccc4c(c3)OCO4)cnn2c(C)c1Cc1ccc(F)cc1Cl	0	4	9	-4	-10	11991
Nc1c(C(=O)O)nnn1Cc1ccccc1	1	3	-1	0	2	9524
Cc1nc2nc(-c3ccc(Cl)cc3)cn2nc1C	2	142*	-5	-1	2	2447
Clc1ccc(C2=Nn3c(nnc3-c3cccnc3)SC2)s1	2	-10	11	3	7	2837
COC(=O)c1ccc(C)c(NC(=O)CN(c2cc(OC)ccc2OC)S(C)(=O)=O)c1	-1	2	26	-5	-16	8869
N#Cc1c(SCc2ccc(Cl)cc2)sc(C(=O)c2ccccc2)c1N	5	-4	-7	5	20	2314
COc1cc(-c2noc(-c3cccc(Cl)c3)n2)cc(OC)c1OC	1	7	3	-2	2	22311*
CCC(=O)N1CCc2cc(Br)cc(S(=O)(=O)N3CCCCC3CC)c21 (stereo not drawn)	0	1	-1	0	1	6283
Cc1ccc(-c2cc(C(=O)N3CCOCC3)c3ccccc3n2)o1	0	120*	22	5	3	4194
COc1ccc(OCC(=O)NCc2cccnc2)cc1	0	-5	7	0	-36	5012
COCCCNC(=O)c1c(NC(=O)c2ccccc2)n(Cc2ccccc2)c2nc3ccccc3nc12	?	6	9	10	-1	?
Cc1ccnc(NC(=O)CCC(=O)N(CC(=O)NC2CCCCC2)Cc2ccccc2)c1	0	5	4	-9	-4	3660
Cc1cc(NC(=O)CCC(=O)N2CCC3(CC2)OCCO3)no1	-4	0	11	-1	-5	23557*
CCOc1ccc(NC(=O)c2cc3cc4ccc(OC)cc4nc3o2)cc1	0	0	8	-4	8	3583
O=C(CCCN1C(=O)/C(=C/c2ccco2)SC1=S)Nc1cccc(C(=O)O)c1	0	-1	6	0	4	4215
CCc1noc(C)c1C(=O)NCCc1ccc(F)cc1	.	-3	13	.	.	.
CCn1cc(C(=O)N2CCN(c3ccccn3)CC2)c2cc(OC)c(OC)cc2c1=O	-1	-2	11	-5	-34	4452
CCOc1cc(C)cc2oc(=O)cc(-c3ccccc3)c12	2	3	14	-1	16	10933
CCCCCCOC(=O)Nc1ccc(S(=O)(=O)Nc2cccc([N+](=O)[O-])c2)cc1	1	-1	3	0	8	8782
Cc1ccc2c(c1)c1c3n2CCCN(Cc2ccccc2)C3CCC1 (stereo not drawn)	?	-3	2	-3	-11	16950*
COc1cccc2c1OC[C@@H](CO)[C@H]2N(C)C(=O)Nc1ccc(Cl)cc1	6	1	1	-1	10	21011*
COC(=O)C1=C(C)NC(=O)NC1c1ccccc1 (stereo not drawn)	-2	4	-3	-3	-3	23564*
CC(/C=N/n1c(-c2n[nH]c3c2CCC3)n[nH]c1=S)=C\c1ccco1	.	1	45*	.	.	.
CCOc1ccccc1Nc1nnc(C)c(=O)[nH]1	-2	-6	1	1	-6	7155
SMILES	BoNT-A LC inh2	FBA Mtb inh	GDH-TPI counter	Anthrax LF prot	BoNT-F LC inh	Autofluor counter
Cc1ccc(-n2c(O)c(/C=C/C=Nc3ccccc3)c(=O)[nH]c2=O)cc1	0	-21	18	2	6	3252
O=C(O)c1ccc(NC2=C/C(=N/S(=O)(=O)c3cccs3)c3ccccc3C2=O)cc1	0	-6	18	-4	2	3589
C/C(=N\Nc1nccnc1Cl)c1ccc(O)c(C)c1	-3	2	44*	-12	-12	3680
Cn1c(SCC(=O)N/N=C/C=C\c2ccco2)nc2ccccc21	1	-9	20	0	2	22987*
Cc1ccc(C)c(Cn2nnc3c(=O)[nH]c(C(=O)NCc4ccco4)nc32)c1	2	2	3	-9	1	22656*
CC1=NN(C(N)=S)C(=O)C1N=Nc1c(C)n(C)n(-c2ccccc2)c1=O (stereo not drawn)	-7	-11	31*	-13	?	4190
COc1ccccc1/C=C(\NC(=O)c1ccc(OC)c(OC)c1)C(=O)Nc1ccc([N+](=O)[O-])cc1	0	0	36*	0	-14	2622
Cc1cccc(CSc2nnc(NC(=O)c3ccco3)s2)c1	-4	8	22	-3	-7	24019*
COc1ccc(CN(CCNC(=O)CCCCC(=O)NCCN(Cc2ccc(OC)cc2)C(C)C)C(C)C)cc1	0	1	3	-1	-2	4639
CCCN(CCC)S(=O)(=O)c1ccc(NS(=O)(=O)c2ccc(F)cc2)cc1	-2	0	6	-3	-1	17098*
CNC(=O)/C(C#N)=C\c1cc(C)n(-c2ccc(N3CCOCC3)cc2)c1C	-1	3	31*	0	-7	4678
CC1(C)OC(=O)N(CCc2ccccc2)C1(C)O (stereo not drawn)	-4	-1	-6	-2	-7	25029*
OC(CCCCN1CCCCC1)c1ccccc1 (stereo not drawn)	?	0	8	-2	3	22737*
COc1c(F)c(F)c(C(=O)O)c(Nc2ccc(C)cc2)c1F	-5	1	0	-1	-5	22057*
CCOC(=O)c1cc2[nH]c3ccccc3c2[n+](-c2ccc([N+](=O)[O-])cc2)c1C	1	0	30	1	-2	2152
Cc1cc2c(cc1C)[n+](C)cn2CC(O)COCc1ccccc1 (stereo not drawn)	3	4	-2	-3	4	22173*
COc1cccc(OCC(O)CN2CCN(CCN3C(=O)c4cccc5cccc(c45)C3=O)CC2)c1 (stereo not drawn)	0	0	4	2	-4	4620
CCC1=C2CC[C@H]3C(=O)N(C)C(=O)[C@H]3[C@H]2[C@@]2(Cc3ccccc3)C(=NCCOC)OC(=O)N2C1=O	0	2	-5	-2	-1	4118
CC(C)(C)c1cc(Cl)c(O)c(NC(=S)NC(=O)c2cccnc2)c1	0	-5	1	3	-4	4619
CCS(=O)(=O)N1Cc2ccccc2CC1C(=O)Nc1ccc(C)cc1 (stereo not drawn)	1	-1	-4	0	-1	22120*
CC(=O)Nc1cccc(-n2nnc(SCC(=O)Nc3ccc(F)c(Cl)c3)n2)c1	-51	-3	1	-50	-294	16932*
CCOC(=O)C1CCCN(C(=O)c2ccc(OCC)cc2)C1 (stereo not drawn)	-1	+	-6	1	-2	24552*
Cc1c(C(c2ccc(Cl)cc2Cl)c2c(O)c3ccccc3oc2=O)c(=O)n(-c2ccccc2)n1C (stereo not drawn)	0	3	-3	1	-7	4510
CCCCCn1c(=NC(=O)c2ccco2)c(C(=O)OCC)cc2c(=O)n3ccccc3nc21	7	144*	10	12	-2	3920
Cc1ccc(/C=C2\SC(=S)N(C3CCS(=O)(=O)C3)C2=O)o1 (stereo not drawn)	35*	-8	16	15	11	2152
